Measured values published in publication PMC5540273 (PLoS ONE, 2017).

Assays:
Details in all cases: concentration: 1 μM, replicates: in singlicate; n = 1
[1] = system: MKNK1
[2] = system: MKNK2
[3] = system: T1, MLCK
T1 construct: gene MYLK3

[4] = system: T2, MLK1
T2 construct: gene MAP3K9

[5] = system: MLK2
[6] = system: MLK3
[7] = system: MRCKA
[8] = system: T3, MRCKB
T3 construct: gene CDC42BPB

[9] = system: MST1R
[10] = system: T4, MST1
T4 construct: gene STK4

[11] = system: T5, MST2
T5 construct: gene STK3

[12] = system: T6, MST3
T6 construct: gene STK24

[13] = system: MST4
[14] = system: MTOR
[15] = system: MUSK
[16] = system: MYLK2
[17] = system: MYLK4
[18] = system: MYLK
[19] = system: MYO3A
[20] = system: MYO3B
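Also: KINOMEscan kinase panel screen.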

| SMILES | %Inh [1] [%] | %Inh [2] [%] | %Inh [3] [%] | %Inh [4] [%] | %Inh [5] [%] | %Inh [6] [%] | %Inh [7] [%] | %Inh [8] [%] | %Inh [9] [%] | %Inh [10] [%] | %Inh [11] [%] | %Inh [12] [%] | %Inh [13] [%] | %Inh [14] [%] | %Inh [15] [%] | %Inh [16] [%] | %Inh [17] [%] | %Inh [18] [%] | %Inh [19] [%] | %Inh [20] [%] |
| --- | --- | --- | --- | --- | --- | --- | --- | --- | --- | --- | --- | --- | --- | --- | --- | --- | --- | --- | --- | --- |
| COc1cc2nccc(Nc3ccc(NC(=O)c4ccc(C)cc4)c(O)c3)c2cc1OC.Cl [GW440132] | 0 | 5 | 0 | 0 | 0 | 33 | 13 | 8 | 0 | 1 | 0 | 0 | 0 | 4 | 13 | 4 | 0 | 11 | 10 | 0 |
| O=C(Nc1ccccc1)Nc1cccc(Oc2ccc3nccn3n2)c1 | 10 | 0 | 7 | 0 | 9 | 0 | 1 | 4 | 0 | 0 | 0 | 3 | 0 | 21 | 0 | 0 | 0 | 0 | 0 | 0 |
| Cl.NC(=O)c1cccc(Nc2nccc(Nc3ccc(Oc4cccc(Cl)c4)c(Cl)c3)n2)c1 [GW659008] | 8 | 4 | 0 | 0 | 33 | 0 | 26 | 0 | 0 | 15 | 0 | 10 | 0 | 0 | 13 | 21 | 14 | 3 | 6 | 3 |
| CCn1c(-c2cccnc2O)nc2cnccc21 [SB-736715] | 17 | 1 | 0 | 0 | 0 | 0 | 4 | 0 | 0 | 0 | 23 | 0 | 0 | 0 | 0 | 15 | 0 | 0 | 0 | 3 |
| Cl.Oc1ccc(-c2nc(-c3ccccc3)[nH]c2-c2ccncc2)cc1 [SB-428218] | 0 | 0 | 14 | 0 | 0 | 0 | 43 | 2 | 0 | 10 | 0 | 0 | 0 | 32 | 0 | 0 | 17 | 22 | 46 | 0 |
| COc1cccc(NC(=O)NC2CCN(c3ccnc(Nc4ccc(F)cc4)n3)C2)c1 (stereo not drawn) [GSK1379721] | 23 | 0 | 0 | 0 | 0 | 0 | 6 | 0 | 28 | 0 | 17 | 0 | 0 | 19 | 0 | 1 | 6 | 0 | 25 | 6 |
| Cc1ccc(NC(=O)Nc2cccc(Cl)c2)cc1-c1ccc(C(=O)Nc2ccncc2)cc1 [GSK1398468] | 6 | 4 | 0 | 0 | 0 | 0 | 19 | 0 | 34 | 1 | 0 | 0 | 0 | 9 | 5 | 9 | 13 | 8 | 100 | 0 |
| NC(=O)c1nnc2ccccc2c1N | 12 | 0 | 0 | 84 | 0 | 0 | 0 | 0 | 10 | 4 | 65 | 0 | 15 | 10 | 10 | 0 | 78 | 37 | 9 | 5 |
| Cc1cccc(-c2nc(Nc3ccncc3)c3ccccc3n2)n1 [GW855857] | 0 | 0 | 0 | 11 | 7 | 6 | 47 | 63 | 0 | 0 | 0 | 3 | 0 | 50 | 17 | 7 | 7 | 12 | 0 | 17 |
| COC(=O)c1c(-c2ccccc2)c2cc(C(=O)O)ccc2c(=O)n1Cc1ccccc1 | 0 | 0 | 0 | 41 | 14 | 0 | 0 | 0 | 19 | 0 | 12 | 0 | 9 | 25 | 0 | 8 | 0 | 0 | 0 | 0 |
| COc1ccc2nc(-c3cccc(C)n3)nc(Nc3ccncc3)c2c1 [GSK204919] | 0 | 9 | 0 | 0 | 0 | 7 | 38 | 94.1 | 26 | 11 | 0 | 0 | 0 | 43 | 1 | 0 | 0 | 5 | 0 | 0 |
| COc1cc2ncn(-c3cc(OCC4CCCO4)c(C(N)=O)s3)c2cc1OC (stereo not drawn) [GSK204607] | 0 | 4 | 0 | 0 | 0 | 10 | 8 | 0 | 16 | 0 | 1 | 6 | 0 | 11 | 1 | 0 | 81 | 19 | 15 | 0 |
| Cc1cccc(-c2nc(Nc3cccc(C(N)=O)c3)c3ccccc3n2)n1 [GW876019] | 0 | 0 | 0 | 4 | 0 | 0 | 38 | 32 | 0 | 31 | 20 | 0 | 0 | 35 | 0 | 0 | 0 | 28 | 11 | 20 |
| Cn1ccc2ncnc(Oc3ccc(NC(=O)Nc4ccccc4)cc3)c21 | 13 | 43 | 0 | 0 | 0 | 19 | 0 | 16 | 10 | 0 | 0 | 0 | 0 | 16 | 14 | 2 | 0 | 3 | 5 | 28 |
| COc1ccc(CNC(=O)NC2CCN(c3ccnc(Nc4cc(OC)c(OC)c(OC)c4)n3)C2)cc1 (stereo not drawn) [GSK1379748] | 8 | 30 | 0 | 0 | 21 | 23 | 34 | 0 | 29 | 0 | 1 | 0 | 0 | 14 | 2 | 4 | 2 | 10 | 36 | 0 |
| Cc1nnc(-c2ccc3occ(-c4ccc(S(C)=O)cc4)c3c2)[nH]1 (stereo not drawn) | 9 | 49 | 8 | 6 | 3 | 4 | 1 | 0 | 0 | 0 | 0 | 11 | 0 | 10 | 16 | 4 | 7 | 11 | 0 | 2 |
| Cc1cccc(-c2nc(Nc3ccc4[nH]ncc4c3)c3ccccc3n2)n1 [GW857175] | 0 | 0 | 0 | 2 | 22 | 7 | 0 | 72 | 0 | 0 | 0 | 10 | 27 | 0 | 0 | 7 | 32 | 32 | 0 | 0 |
| C[C@@H]1CCCCN1c1cc(-c2ccc3c(N)n[nH]c3c2)nc(N)n1 [GSK2258759] | 0 | 5 | 0 | 0 | 0 | 0 | 6 | 0 | 28 | 0 | 0 | 7 | 0 | 2 | 5 | 0 | 0 | 5 | 30 | 0 |
| Cc1ccc(C(=O)Nc2ccc(Nc3ccnc4cc(-c5ccccn5)ccc34)cc2O)cc1.Cl [GW440146] | 0 | 0 | 0 | 0 | 0 | 0 | 18 | 0 | 52 | 10 | 0 | 0 | 0 | 17 | 14 | 6 | 0 | 5 | 11 | 0 |
| COc1ccccc1-c1ccc2c(NC(=O)C3CC3)n[nH]c2n1 [SB-711239] | 0 | 0 | 14 | 8 | 8 | 8 | 0 | 0 | 16 | 0 | 0 | 0 | 0 | 30 | 0 | 23 | 0 | 12 | 0 | 0 |
| Cc1cccc(-c2cc(Nc3ccncc3)c3ccccc3n2)n1 [GSK223675] | 11 | 4 | 0 | 0 | 0 | 0 | 0 | 0 | 33 | 0 | 6 | 5 | 0 | 7 | 1 | 0 | 0 | 15 | 17 | 0 |
